A short description of test [1]: NCI Yeast Anticancer Drug Screen. Data for the rad50 strain (AID 155).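 Also: 0% = growth of vehicle-only cultures of the same strain.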 The settings on record: S. cerevisiae rad50 strain growth inhibition; at 50.0 µM; hits give high values. An outline of the steps: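 Compounds were tested on a yeast strain with an engineered DNA damage repair alteration; the reported value is growth inhibition normalised to vehicle treatment.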

Test [2] is described as follows: NCI Yeast Anticancer Drug Screen. Data for the mec2-1 strain (AID 157). The note with it: S. cerevisiae mec2-1 strain, at 50.0 µM, hits give high values. The procedure, abridged: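 Test agents were screened against the mec2-1 yeast strain, with defined DNA repair or cell cycle alteration. Growth was scored as inhibition against vehicle-only controls.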
Test [3] in a line: NCI Yeast Anticancer Drug Screen. Data for the sgs1 mgt1 strain (AID 161).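 Also: 0% = growth of cultures given vehicle only.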 The settings on record: S. cerevisiae sgs1 mgt1 strain, at 50.0 µM, hits give high values. An outline of the steps:
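Genetically altered yeast, compound exposure, growth inhibition relative to vehicle.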

Test [4] in a line: NCI Yeast Anticancer Drug Screen. Data for the cln2 rad14 strain (AID 165).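 Also: 0% = growth equal to vehicle treated cultures.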 The note with it: S. cerevisiae cln2 rad14 strain, at 50.0 µM, hits give high values. The procedure, abridged: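 Growth of compound-exposed yeast (cln2 rad14 genotype) measured and expressed as inhibition relative to vehicle.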
Test [5] in a line: NCI Yeast Anticancer Drug Screen. Data for the bub3 strain (AID 167). The note with it: S. cerevisiae bub3 mutant strain, at 50.0 µM, hits give high values. An outline of the steps:
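Growth of a checkpoint-deficient yeast mutant is measured after compound exposure. Values represent inhibition relative to vehicle.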

A short description of test [6]: NCI Yeast Anticancer Drug Screen. Data for the mlh1 rad18 strain (AID 175). The note with it: S. cerevisiae mlh1 rad18 strain growth inhibition; at 50.0 µM; hits give high values. An outline of the steps:
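In this whole-cell yeast screen, a strain with altered DNA damage repair is challenged with compound, and its growth is measured against matched vehicle-treated controls.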

About 79,000 compounds went through this panel and 15% of them were active in at least one assay; those are over-represented in the sample as a whole. Unmarked numbers belong to inactive results. The source made the active and inactive calls. Rule as the data show it: active = growth inhibition above about 70%; inactive = the rest.

For `COC1=C(OC)CCC(/C(C#N)=C/c2ccc(OC)c(OC)c2)=C1`, the growth inhibition was 18.8% in test [1]; -3.45% in test [2]; -10% in test [3]; -11.8% in test [4]; -0.9% in test [5]; 25.4% in test [6].
Regarding `Cc1ccc(N2CCN(CCC(=O)O)CC2)cc1`, the growth inhibition in test [1] was -1.15%; in test [2] it was 8.8%; in test [3], 0.75%; in test [4], -3.85%; in test [5], -41.6%; in test [6] it was 22.4%.
As for `CC(=O)CC(=O)Nc1cccc(C)c1`, the growth inhibition is -13.9% in test [1]; -15.7% in test [2]; 2.8% in test [3]; 5.3% in test [4]; 16.2% in test [5]; -5.65% in test [6].
As to `CCc1cccc(CC)c1N1C(=O)C2C(C1=O)C1(Cl)C(Cl)=C(Cl)C2(Cl)C1(Cl)Cl` (stereo not given), the growth inhibition in test [1] is 37.4%; in test [2] it was 50.6%; in test [3], 65.4%; in test [4] it was 74.2% (active); in test [5], 61%; in test [6], 87.6% (active).
As for `CC(C)Sc1nc(NC(=O)N(C)N=O)cc(=O)[nH]1`, the growth inhibition is -3.4% in test [1]; -3.45% in test [2]; 19.6% in test [3]; 27.5% in test [4]; -9.95% in test [5]; -32.1% in test [6].
For `FC1C2=C(SC1(F)F)C1CCC2C1` (stereo not given), the growth inhibition in test [1] was 4.9%; in test [2], -2.2%; in test [3], 28.1%; in test [4], 17.9%; in test [5], -4.05%; in test [6], 12.9%.
`CCOC(=O)CNC(=O)C(Cc1cnc[nH]1)NC(=O)CNC(=O)OCc1ccccc1` (stereo not given): the growth inhibition in test [1] is 1.15%; in test [2], -2.15%; in test [3], 9.75%; in test [4], -23.9%; in test [5], 1.1%; in test [6], 9.2%.
`C=CCOc1cc2c(cc1C(C)c1ccc(OC)cc1)OCO2` (stereo not given): the growth inhibition in test [1] is 12.3%; in test [2], 0.75%; in test [3], 5.95%; in test [4] it was -10.3%; in test [5], 14.5%; in test [6], -0.6%.
For `O=C1c2cccc3cc([N+](=O)[O-])cc(c23)C(=O)N1Cc1cccnc1`, the growth inhibition was 42.5% in test [1]; 15.6% in test [2]; 38.6% in test [3]; 19% in test [4]; 10.5% in test [5]; 10.8% in test [6].
With `CNC(=O)NC(c1cc(OC)c(O)c(OC)c1)c1cc2c(cc1O)OCO2` (stereo not given), the growth inhibition in test [1] is 29.5%; in test [2], 38.8%; in test [3], 11.8%; in test [4], 9.6%; in test [5], 8.05%; in test [6] it was 44.6%.
Regarding `CCCCCCCCCCCCCCCCCCCCc1ccccc1`, the growth inhibition is 25.9% in test [1]; 10.3% in test [2]; 1.2% in test [3]; 12.7% in test [4]; -14.2% in test [5]; 26.4% in test [6].
For the compound `C=CCOC(=O)C(C)(C)OC(C)=O`, the growth inhibition was 13.9% in test [1]; 5.9% in test [2]; 10.8% in test [3]; 3.15% in test [4]; 2% in test [5]; -1.85% in test [6].
Take `CCOc1cn(C2OC(CO)C(O)C2O)c(=O)[nH]c1=O` (stereo not given): the growth inhibition in test [1] was -33.9%; in test [2], -28.4%; in test [3], -16.2%; in test [4] it was 3.55%; in test [5], -25.2%; in test [6], 3.5%.
`Cc1nc2nc[nH]n2c1N=Nc1ccccc1`: the growth inhibition is -28.3% in test [1]; -2.55% in test [2]; -9.5% in test [3]; -13% in test [4]; 7.5% in test [5]; 9.5% in test [6].
For the compound `CN(C)CCN(C(=Nc1ccccc1)N1CCCC1)c1ccccc1`, the growth inhibition in test [1] was -18.7%; in test [2], -30.8%; in test [3] it was -30.4%; in test [4], 17.1%; in test [5], 0.45%; in test [6], 4.5%.
For `CCCCCCCCCSCCOC(=S)N(C)C`, the growth inhibition in test [1] was 13.7%; in test [2], 14.7%; in test [3], 79.2% (active); in test [4], 2.7%; in test [5], 21.8%; in test [6], 34.6%.
Regarding `COc1ccccc1/C=C1\C(=O)N(C(=O)Cc2ccccc2)N=C1C`, the growth inhibition was -4.4% in test [1]; -8.15% in test [2]; -54.2% in test [3]; -10.8% in test [4]; -3.85% in test [5]; -25.4% in test [6].
`Nc1nc(N)c(N2CCN(Cc3ccccc3)CC2)c(Cl)n1`: the growth inhibition was 30.1% in test [1]; 10.8% in test [2]; 33.1% in test [3]; 18.9% in test [4]; 18.3% in test [5]; 27.4% in test [6].
Consider `CC(=O)OCC1OC(OCC(OC(C)=O)C(OC(C)=O)C(OC(C)=O)c2cnn(-c3ccccc3)n2)C(OC(C)=O)C(OC(C)=O)C1OC(C)=O` (stereo not given), for which the growth inhibition was 1.35% in test [1]; 0.2% in test [2]; 2.65% in test [3]; -15.2% in test [4]; 12.4% in test [5]; 6.5% in test [6].
`CCc1c(COC(=O)NC)c(COC(=O)NC)cc2c1[nH]c1ccccc12`: the growth inhibition in test [1] was -16.6%; in test [2], -1.95%; in test [3] it was -2.95%; in test [4], -16.4%; in test [5], -41%; in test [6] it was -14.6%.

These data come from PubChem BioAssay (NCI).
